PubChem BioAssay AID2781 (National Center for Advancing Translational Sciences (NCATS), 2010)
The source made the active and inactive calls.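 Rule for the calls: active = compound whose NMR saturation transfer difference test with menin is positive, showing direct binding to the protein; inactive = the rest.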

Molecular target: Menin (Homo sapiens) (UniProt O00255)
Assay: Confirmation of Inhibitors Targeting the Menin-MLL Interaction in MLL Related Leukemias: NMR spectroscopy to verify direct binding of compounds to menin
Settings: purified menin, NMR STD binding, 100 uM
From the text: qHTS Assay for Inhibitors Targeting the Menin-MLL Interaction in MLL Related Leukemias NIH Chemical Genomics Center [NCGC] NIH Molecular Libraries Probe Centers Network [MLPCN] MLPCN Grant: MH084875-01A1 Assay Submitter (PI): Jolanta Grembecka, Tomasz Cierpicki, University of Virginia Translocations of the MLL (Mixed Lineage Leukemia) gene are frequently found in human leukemias affecting both children and adults. Fusion of MLL to one of more than 60 genes results in generation of oncogenic proteins upregulating Hox genes, which are vital to blood cell development. Patients harboring fusion of the MLL gene suffer from aggressive leukemias and respond poorly to available therapies. All of the oncogenic fusion proteins have a preserved N-terminal fragment of MLL that has been identified to interact with menin. It has been recently discovered that association with menin is critical to the leukemogenic activity of the MLL fusion oncoproteins. Selective targeting of the menin-MLL interaction could provide an attractive therapeutic approach to develop novel drugs for MLL-related leukemias. Small molecules blocking the menin-MLL interaction should reverse the oncogenic potential of MLL fusion proteins. We have developed and optimized a fluorescence polarization-based assay for the identification of Menin-MLL inhibitors. The assay was run employing two different MLL-derived peptides. The present assay uses a 12 amino acid peptide labeled with fluorescein at its N-terminus. This peptide consists of the menin high affinity binding motif from MLL and is potently bound by menin. Another peptide with a mutated sequence, labeled with Texas Red, was used in parallel as a less stringent screen for inhibitors. The present assay was developed to confirm hits from this primary screen, examining saturation transfer differences in NMR spectra upon incubation of the menin protein with compound.
The Menin protein, the MLL-wild type (w.t.) derived peptide (N-terminal 12 amino acids), the MLL-derived peptide labeled with Texas Red and the MLL-w.t. peptide labeled with Fluorescein were kindly supplied by laboratory of Dr. Jolanta Grembecka, University of Virginia. All protein and peptide solutions were stored in single use aliquots at -80C. The Buffer components for all assays were purchased from Sigma-Aldrich (St. Louis, MO) and Invitrogen (Carlsbad, CA). Assay Reagents: 1. Menin protein 2. MLL w.t. 3. NMR buffer: 50mM phosphate, 50mM NaCl, 1mM DTT, pH = 7.5 NMR protocol: 1. Prepare 450 uL of menin (2.5 uM) in complex with 100uM compound in NMR buffer and run STD (Saturation Transfer Difference) on NMR Bruker 600 MHz 2. Prepare 450 uL of menin (2.5 uM) in complex with 100 uM compound and 25uM of MLL w.t. in NMR buffer and run STD (Saturation Transfer Difference) on NMR Bruker 600 MHz

Menin (Homo sapiens), sequence (O00255 whole entry, looked up): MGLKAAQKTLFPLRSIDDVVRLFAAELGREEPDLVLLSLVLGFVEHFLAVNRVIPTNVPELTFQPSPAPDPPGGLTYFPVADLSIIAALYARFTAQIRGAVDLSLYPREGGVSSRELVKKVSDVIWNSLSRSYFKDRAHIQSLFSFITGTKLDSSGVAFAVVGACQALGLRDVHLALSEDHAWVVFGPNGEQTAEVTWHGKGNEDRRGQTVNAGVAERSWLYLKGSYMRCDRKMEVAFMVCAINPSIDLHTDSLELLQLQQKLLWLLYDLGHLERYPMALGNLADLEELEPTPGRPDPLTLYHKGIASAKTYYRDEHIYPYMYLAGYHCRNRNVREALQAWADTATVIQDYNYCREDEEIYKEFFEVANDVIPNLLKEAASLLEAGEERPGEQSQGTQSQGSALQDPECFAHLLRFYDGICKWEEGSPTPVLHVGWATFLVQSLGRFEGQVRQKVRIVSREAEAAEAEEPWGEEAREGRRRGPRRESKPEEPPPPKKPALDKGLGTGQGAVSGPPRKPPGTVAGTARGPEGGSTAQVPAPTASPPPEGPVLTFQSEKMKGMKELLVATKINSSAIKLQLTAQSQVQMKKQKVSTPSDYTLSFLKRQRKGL

SMILES | outcome
Cc1ccc(-c2cc(C(=O)Nc3cc(C)ccc3O)no2)cc1 | inactive; negative
CCOC(=O)c1cnc2ccc(OC)cc2c1Nc1ccc(N2CCN(C)CC2)cc1 | inactive; negative
CC(=O)NC1C(=O)N(CCN2CCOCC2)c2ccc(Cl)cc21 (stereo not given) | inactive; negative
O=C(COC(=O)c1ccc(NS(=O)(=O)c2cccs2)cc1)Nc1nc2c(F)c(F)c(F)cc2s1 | inactive; negative
CC1CCCCN1S(=O)(=O)c1ccc(C(=O)Nc2ccccc2-c2nc3ccccc3[nH]2)cc1 (stereo not given) | inactive; negative
CN(C)C(CNc1ncnc2sc3c(c12)CCCCC3)c1ccco1 (stereo not given) | active; positive
CCOc1ccc2c(c1)C(NC(C)=O)C(=O)N2CCN1CCOCC1 (stereo not given) | inactive; negative
CCCC(c1nnnn1Cc1ccco1)N1CCN(C2CCCC2)CC1 (stereo not given) | active; positive
O=C1C(SCCO)=C(SCCO)C(=O)c2ccccc21 | inactive; negative
O=C(C[N+]12CC[N+](CC(=O)c3ccc(F)cc3)(CC1)CC2)c1ccc(F)cc1 | active; positive
COC(=O)Cc1c(C)nc2nc(-c3ccc(OC)cc3)[nH]n2c1=O | inactive; negative
Cc1nc(N2CCN(C)CC2)c2c3c(sc2n1)CCCC3 | inactive; negative
CCC(c1nnnn1Cc1ccc(F)cc1)N1CCN(C2CCCCC2)CC1 (stereo not given) | active; positive
NS(=O)(=O)c1ccc(NC(=O)c2ccc(-c3ccccc3)cc2)cc1 | inactive; negative
COc1ccc(S(=O)(=O)Nc2cc(SCC(=O)O)c(O)c3ccccc23)cc1 | inactive; negative
CCc1cc2c(N3CCN(C(=O)c4ccco4)CC3)ncnc2s1 | inactive; negative
O=C(CSc1nc(O)cc(=O)n1-c1ccccc1)c1ccc(Br)cc1 | inactive; negative
C[C@H](NC(=O)c1cc2c(cn1)[nH]c1ccccc12)C(=O)O | inactive; negative
CCNC(=S)N1CCN(c2nc(CC)nc3sc4c(c23)CCCC4)CC1 | inactive; negative
CCC(=O)Nc1ccc(-c2cc(-c3ccccc3)nc(-c3ccc(NC(=O)CC)cc3)n2)cc1 | inactive; negative

SMILES | outcome
COc1ccccc1NS(=O)(=O)c1cc(N2Cc3ccccc3C2=N)ccc1N1CCOCC1 | inactive; negative
CCc1cc2c(N3CCN(c4nnc(CC)s4)CC3)ncnc2s1 | inactive; negative
O=C(Nc1cc(Br)ccc1O)c1cc(-c2ccc3c(c2)OCO3)on1 | inactive; negative
CCN(CC)Cc1cc2[nH]c3c4ccc(Cl)cc4ncc3c2cc1OC | inactive; negative
O=C(O)c1ccccc1NS(=O)(=O)c1cccc(-n2sc3ccccc3c2=O)c1 | inactive; negative
Cc1cc(N/N=C/c2ccc(O)cc2)c2cccc(C)c2n1 | inactive; negative
CC(c1ccccc1)c1nnc(NC(=O)Nc2ccccc2F)s1 (stereo not given) | inactive; negative
O=C(CCC1CCCCC1)NCCN1C2=NC[C@H](Cc3ccc(O)cc3)N2C[C@H]1Cc1ccc(O)cc1 | active; positive
CCCC[n+]1c2ccccc2cc2ccccc21 | inactive; negative
CC(=O)NC1C(=O)N(CCN2CCOCC2)c2ccc(C)cc21 (stereo not given) | inactive; negative
COc1cc(-c2ccc(-[n+]3nc(-c4ccccc4)nn3-c3ccc([N+](=O)[O-])cc3)c(OC)c2)ccc1-[n+]1nc(-c2ccccc2)nn1-c1ccc([N+](=O)[O-])cc1 | inactive; negative
CCOc1cc(CNCCc2ccc(S(N)(=O)=O)cc2)ccc1OCc1ccccc1 | active; positive
CCc1ccc2c(c1)C(NC(C)=O)C(=O)N2CCN1CCOCC1 (stereo not given) | inactive; negative
N#Cc1ccc(OCC(O)CN2CCN(C(c3ccccc3)c3ccccc3)CC2)cc1 (stereo not given) | active; positive
O=C(Nc1cc(Br)ccc1O)c1cc(-c2ccco2)on1 | inactive; negative
CC(C)Sc1nc(N2CCOCC2)c2c3c(sc2n1)COC(C)(C)C3 | inactive; negative
COC(=O)c1ccccc1NC1=C/C(=N\S(=O)(=O)c2ccc(C(=O)O)cc2)c2ccccc2C1=O | inactive; negative
COC(=O)[C@H](C)NC(=O)c1cc2c(cn1)[nH]c1ccccc12 | inactive; negative
Cc1cc2[nH]c3c(c[n+](C)c4ccccc34)c2cc1C | inactive; negative
CCNc1ccccc1CP(=O)(c1ccccc1)c1ccccc1O (stereo not given) | inactive; negative
